Test results taken from the supplement of paper PMC11417369.
± gives the standard deviation of the averaged measurements. The full ranking holds about 25,000 sequences; the median of “ln(normalized median fluorescence intensity)” is about 7.9, and the highest 2% start at about 11. What follows is part of a selection rich in the highest values, with near analogues and random picks from the rest.

What follows are sequences tested on PfAP2-I AP2 domain 3 (GST-tagged) (assay: gcPBM binding intensity (ln(normalized median fluorescence intensity)); higher = stronger DNA binding).
In short: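 Binding intensity is the highest Masliner-normalised natural-log median intensity over replicate spots in either probe orientation. To obtain it, GST-tagged P. falciparum DNA-binding domains made in E. coli were incubated for 1 h on an Agilent 4 × 180k array of primer-extended double-stranded 36-bp intergenic genomic probes plus negative controls. Detection used Alexa488 anti-GST antibody with scanning at 488 nm.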
In the case of “TGAACATATTAAAATTGTACATATGCACAATATGTA [XGTACX_site6801]”, the “gcPBM binding intensity (ln)” value is reported as 8.53 ± 0.29. For “TATGTATTTTTATGCACACATGCGTGGCTTATATAA [CACACA_site387]”, the “gcPBM binding intensity (ln)” value was 10.9 ± 0.13. For AAAAAAAATTATGAAGTGCATTAGTGAATTTGATTG, the “gcPBM binding intensity (ln)” value was 10.9 ± 0.3. In the case of “TATATTTTTATGTGTGTGCACAAAATAACAAAATAT [GTGCAC_site9596]”, the “gcPBM binding intensity (ln)” value is reported as 11.1 ± 0.35. For “TAATAATCAAGTTAACGTACAAAATCATCTATAGAA [XGTACX_site5921]”, the “gcPBM binding intensity (ln)” value was 8.03 ± 0.13. With “ATAAAATAAAACAACACACACGAATGTATAAATATA [CACACA_site4643]” the “gcPBM binding intensity (ln)” value was 7.66 ± 0.66. TTAATTATGGACAGGGTGCACATGAATAATAATACC was tested, and the “gcPBM binding intensity (ln)” value was 11 ± 0.18. In the case of TTAAAAAATAACAAGGTGCAAATAGGTTTATAAAAT, the “gcPBM binding intensity (ln)” value is reported as 10.84 ± 0.064. For TGTTAAAATTATTTGGTGCACTTGTTTTACCTTATT, the “gcPBM binding intensity (ln)” value was 10.8 ± 0.48. “TCTTATATTATATTGTGTATTAAAATTTAACTTCAA [TGCATGCA_negctrl_site565]” was tested, and the “gcPBM binding intensity (ln)” value was 7.83 ± 0.58. With “TTTAAATATAATTGGAGTACTTATAATATATATATA [XGTACX_site7247]” the “gcPBM binding intensity (ln)” value was 8.97 ± 0.12. “ATAAATTTTTAAACAGCACACATAAATATAATATAT [CACACA_site8691]” was tested, and the “gcPBM binding intensity (ln)” value was 8.28 ± 0.4. “TTTTTTTTCATTTTATGTACACATAATTTAATATAT [XGTACX_site5768]” was tested, and the “gcPBM binding intensity (ln)” value was 8.16 ± 0.45. With “TGTAAATTATAACGTGCACACATATTTAAAATGAAA [CACACA_site8915]” the “gcPBM binding intensity (ln)” value was 11.2 ± 0.15. In the case of “TTCATTAAATAGAACAAAATAATAATATAACAACAA [GTGCAC_negctrl_site116]”, the “gcPBM binding intensity (ln)” value is reported as 7.74 ± 0.53. For ATATATTTTATATGTGTGCACTATATATATATATAT, the “gcPBM binding intensity (ln)” value was 11.4 ± 0.3. For TATATATATATATGTATGCACTTTAATTTTATAAGG, the “gcPBM binding intensity (ln)” value was 9.85 ± 0.26. “TATATGTATGTATGTACACACAAAAAATGGAATATA [CACACA_site3717]” was tested, and the “gcPBM binding intensity (ln)” value was 7.93 ± 0.35. With “TAATATAATATATGCACACAAATATGTATATATGTG [CACACA_site2134]” the “gcPBM binding intensity (ln)” value was 8.895 ± 0.049. “TTTTTTTCAATATTTGCACACGATTATAATATTTAA [CACACA_site2237]” was tested, and the “gcPBM binding intensity (ln)” value was 9.415 ± 0.035. In the case of “ATAAAATACAAAGGGACACACATATGAGTCTACAAA [CACACA_site3092]”, the “gcPBM binding intensity (ln)” value is reported as 7.54 ± 0.6. In the case of “CATATGATATGTTATACACACACGTATATATGAATT [CACACA_site3446]”, the “gcPBM binding intensity (ln)” value is reported as 8.03 ± 0.21. For “TATAACATTTTTTTCAAAATAGCTTTAGAAATAAAG [CACACA_negctrl_site718]”, the “gcPBM binding intensity (ln)” value was 7.37 ± 0.54. “TATAAATATACAAAGGTGCATAAAAAGTTATGTTTT [GTGCAC_site9832]” was tested, and the “gcPBM binding intensity (ln)” value was 11.2 ± 0.26. “ATATATATATATGAAAGTACACATCTATTTTTTCTT [XGTACX_site6059]” was tested, and the “gcPBM binding intensity (ln)” value was 9.29 ± 0.18. “TATCTTCAAGTATGTACACACTATATATAATAAAAT [CACACA_site5368]” was tested, and the “gcPBM binding intensity (ln)” value was 8.11 ± 0.13. For “TATGTGCACCCATGTACATGCGGACATATGTTATAT [TGCATGCA_site383]”, the “gcPBM binding intensity (ln)” value was 11 ± 0.9.
